# From PubChem BioAssay (NCATS)
# Several values for one entry are separate records, joined by “and”; a condition that tells them apart may be missing. Equal values may be shown once. Inconclusive results are not listed. Activity calls are given as the source filed them. The call rests on the fitted dose curve; in most records, active means well fitted inhibition curve with a large enough effect; inconclusive means small, poorly fitted or top-dose-only effect; inactive means flat fitted curve, though single readings scatter.
# Experiment: Drug repurposing screens with cells derived from glioblastoma tumor samples (AID 1345199); further: nearly all actives have a fitted effect of over 40% in size
# Settings: GBM patient neurospheres viability, ATP luminescence, 48 h; at 45.9 µM (top of the series); tumour line B
# In short: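 Primary testing used CD133+ neurospheres from four GBM patients, seven concentrations, 48 h exposure and ATP-based viability; confirmation added three slower-growing patient lines.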
# On the % scale 0 is the no-effect control and ±100 the full control effect.
row,Structure (SMILES),"activity, negative = cell killing"
1,CC[C@H]1NC(=O)[C@@H](NC(=O)c2ncccc2O)[C@@H](C)OC(=O)[C@H](c2ccccc2)NC(=O)[C@@H]2CC(=O)CCN2C(=O)[C@H](Cc2ccccc2)N(C)C(=O)[C@@H]2CCCN2C1=O,-1.4% (inactive)
2,CC1CC(O)CC(C)(C)C1 (stereo not given),-5.77% (inactive)
3,C[Se]CC[C@H](N)C(=O)O,-12.9% (inactive)
4,COc1ccc(/C=C/C(=O)O)cc1,6.24% (inactive)
5,Cc1ncc(C[n+]2csc(CCOP(=O)(O)OP(=O)(O)O)c2C)c(N)n1,-10% (inactive)
6,CC/C=C\C/C=C\C/C=C\C/C=C\C/C=C\C/C=C\CCC(=O)O,-3.27% (inactive)
7,CN1C(C(=O)Nc2ccccn2)C(=O)c2sc(Cl)cc2S1(=O)=O (stereo not given),-14.7% (inactive)
8,C=CCN1CCCC1CNC(=O)c1cc(S(N)(=O)=O)cc(OC)c1OC (stereo not given),-7.52% (inactive)
9,CCCCCCCCCCCC(=O)OC[C@@H](O)C1OC[C@H](O)[C@H]1O (stereo not given in full),-6.52% (inactive)
10,Cc1cccc(Nc2ncccc2C(=O)O)c1C,-17.7% (inactive)
11,O=C(/C=C/c1cccc(F)c1)NC1CC1,-18.1% (inactive)
12,O=C(O)COc1ccc(CCNS(=O)(=O)c2ccccc2)s1,-8.15% (inactive)
13,NC(=O)[C@H]1O[C@@H](O)[C@H](O)[C@@H](O)[C@@H]1O,-7.58% (inactive)
14,CCc1ncnc2cc(OC)c(OC)cc12,-18.2% (inactive)
15,CO/N=C(\C(=O)N[C@@H]1C(=O)N2C(C(=O)O)=C(CSC(=O)c3ccco3)CS[C@H]12)c1csc(N)n1,-9.93% (inactive)
16,CC/C=C\C/C=C\C/C=C\C/C=C\C/C=C\CCCC(=O)O,-9.54% (inactive)
17,CCOC(=O)[C@H](CS)NCCN[C@@H](CS)C(=O)OCC,-15.2% (inactive)
18,O=[N+]([O-])O[C@@H]1CO[C@H]2[C@@H]1OC[C@@H]2O,-16.9% (inactive)
19,NC(Cc1ccccc1)C(=O)O (stereo not given),-8.84% (inactive)

row,Structure (SMILES),"activity, negative = cell killing"
1,CO/N=C(\C(=O)N[C@@H]1C(=O)N2C(C(=O)[O-])=C(C[n+]3ccc(N)n3CCO)CS[C@H]12)c1csc(N)n1,-6.9% (inactive)
2,C(=C\c1ccncc1)/c1ccccc1,-13.9% (inactive) and -17.3% (inactive)
3,CCCCCCCCCCCCCCCCCCCCCC(=O)Nc1ccn([C@@H]2O[C@H](CO)[C@@H](O)[C@@H]2O)c(=O)n1,-14.5% (inactive)
4,C[C@H](O)CN(C)C,-3.73% (inactive)
5,O=C(O)CCCC/C=C(\c1ccccc1)c1cccnc1,-6.07% (inactive)
6,CC(O)CN(C)C (stereo not given),-7.97% (inactive)
7,NC(=O)Oc1ccc(Cc2ccccc2)cc1,-5.11% (inactive)
8,Cc1cc(=O)c(C(=O)N[C@@H](C(=O)N[C@@H]2C(=O)N3C(C(=O)O)=C(CSc4nnnn4C)CS[C@H]23)c2ccc(O)cc2)c[nH]1,-7.34% (inactive)
9,CC(O)[C@H]1CC[C@H]2[C@@H]3CC[C@@H]4C[C@@H](O)CC[C@]4(C)[C@H]3CC[C@]12C (stereo not given in full),-13.1% (inactive)
10,CC(C)(COP(=O)(O)OP(=O)(O)OC[C@H]1O[C@@H](n2cnc3c(N)ncnc32)[C@H](O)[C@@H]1OP(=O)(O)O)C(O)C(=O)NCCC(=O)NCCS (stereo not given in full),-4.74% (inactive)
11,NCC[C@H](O)C(=O)N[C@@H]1C[C@H](N)[C@@H](O[C@H]2O[C@H](CN)[C@@H](O)[C@H](O)[C@H]2O)[C@H](O)[C@H]1O[C@H]1O[C@H](CO)[C@@H](O)[C@H](N)[C@H]1O,-16.5% (inactive)
12,NC(=O)[C@@H]1C[C@]2(NC(=O)NC2=O)c2cc(F)ccc2O1,-9.48% (inactive)
13,O=C(CCCCCCCCCCCCC1CCCC1)Nc1ccc(S(=O)(=O)c2ccc(NC(=O)CCCCCCCCCCCCC3CCCC3)cc2)cc1,0.38% (inactive)
14,C[C@@H](O)[C@H]1C(=O)N2C(C(=O)[O-])=C(SC3Cn4cnc[n+]4C3)[C@H](C)[C@H]12 (stereo not given in full),-14.6% (inactive)
15,Nc1ncnc2c1ncn2CCOCP(=O)(O)O,2.17% (inactive)
16,O=C[C@H](O)[C@@H](O)[C@@H](O)[C@H](O)CO,-11.6% (inactive)
17,COc1ccc(C(=O)c2ccc(C)cc2)c(O)c1,-19.8% (inactive)
18,COc1cc(S(C)=O)ccc1-c1nc2ncccc2[nH]1 (stereo not given),-1.29% (inactive)

# Same assay, conditions: GBM patient neurospheres viability, ATP luminescence, 48 h; at 45.9 µM (top of the series); tumour line D
row,Structure (SMILES),"activity, negative = cell killing"
1,CC[C@H]1NC(=O)[C@@H](NC(=O)c2ncccc2O)[C@@H](C)OC(=O)[C@H](c2ccccc2)NC(=O)[C@@H]2CC(=O)CCN2C(=O)[C@H](Cc2ccccc2)N(C)C(=O)[C@@H]2CCCN2C1=O,17.7% (inactive)
2,CC1CC(O)CC(C)(C)C1 (stereo not given),-9.42% (inactive)
3,C[Se]CC[C@H](N)C(=O)O,-0.664% (inactive)
4,COc1ccc(/C=C/C(=O)O)cc1,-5.33% (inactive)
5,Cc1ncc(C[n+]2csc(CCOP(=O)(O)OP(=O)(O)O)c2C)c(N)n1,-6.5% (inactive)
6,CC/C=C\C/C=C\C/C=C\C/C=C\C/C=C\C/C=C\CCC(=O)O,-12.5% (inactive)
7,CN1C(C(=O)Nc2ccccn2)C(=O)c2sc(Cl)cc2S1(=O)=O (stereo not given),-14% (inactive)
8,S=C1SCN(Cc2ccccc2)CN1Cc1ccccc1,-15% (inactive)
9,C=CCN1CCCC1CNC(=O)c1cc(S(N)(=O)=O)cc(OC)c1OC (stereo not given),-19.4% (inactive)
10,CCCCCCCCCCCC(=O)OC[C@@H](O)C1OC[C@H](O)[C@H]1O (stereo not given in full),-10.2% (inactive)
11,Cc1cccc(Nc2ncccc2C(=O)O)c1C,-8.87% (inactive)
12,O=C(/C=C/c1cccc(F)c1)NC1CC1,-4.02% (inactive)
13,O=C(O)COc1ccc(CCNS(=O)(=O)c2ccccc2)s1,-13.5% (inactive)
14,NC(=O)[C@H]1O[C@@H](O)[C@H](O)[C@@H](O)[C@@H]1O,-15.7% (inactive)
15,CCc1ncnc2cc(OC)c(OC)cc12,-1.42% (inactive)
16,CO/N=C(\C(=O)N[C@@H]1C(=O)N2C(C(=O)O)=C(CSC(=O)c3ccco3)CS[C@H]12)c1csc(N)n1,-3.95% (inactive)
17,CC/C=C\C/C=C\C/C=C\C/C=C\C/C=C\CCCC(=O)O,-0.692% (inactive)
18,CCOC(=O)[C@H](CS)NCCN[C@@H](CS)C(=O)OCC,-8.47% (inactive)
19,O=[N+]([O-])O[C@@H]1CO[C@H]2[C@@H]1OC[C@@H]2O,-5.25% (inactive)

row,Structure (SMILES),"activity, negative = cell killing"
1,NC(Cc1ccccc1)C(=O)O (stereo not given),10.2% (inactive)
2,CO/N=C(\C(=O)N[C@@H]1C(=O)N2C(C(=O)[O-])=C(C[n+]3ccc(N)n3CCO)CS[C@H]12)c1csc(N)n1,-6.66% (inactive)
3,C(=C\c1ccncc1)/c1ccccc1,-13.7% (inactive) and -5.95% (inactive)
4,CCCCCCCCCCCCCCCCCCCCCC(=O)Nc1ccn([C@@H]2O[C@H](CO)[C@@H](O)[C@@H]2O)c(=O)n1,-7.79% (inactive)
5,C[C@H](O)CN(C)C,-16.1% (inactive)
6,O=C(O)CCCC/C=C(\c1ccccc1)c1cccnc1,-10.6% (inactive)
7,CC(O)CN(C)C (stereo not given),-11.2% (inactive)
8,NC(=O)Oc1ccc(Cc2ccccc2)cc1,-13.8% (inactive)
9,Cc1cc(=O)c(C(=O)N[C@@H](C(=O)N[C@@H]2C(=O)N3C(C(=O)O)=C(CSc4nnnn4C)CS[C@H]23)c2ccc(O)cc2)c[nH]1,13% (inactive)
10,CC(O)[C@H]1CC[C@H]2[C@@H]3CC[C@@H]4C[C@@H](O)CC[C@]4(C)[C@H]3CC[C@]12C (stereo not given in full),-23.2% (inactive)
11,CC(C)(COP(=O)(O)OP(=O)(O)OC[C@H]1O[C@@H](n2cnc3c(N)ncnc32)[C@H](O)[C@@H]1OP(=O)(O)O)C(O)C(=O)NCCC(=O)NCCS (stereo not given in full),-6.02% (inactive)
12,NCC[C@H](O)C(=O)N[C@@H]1C[C@H](N)[C@@H](O[C@H]2O[C@H](CN)[C@@H](O)[C@H](O)[C@H]2O)[C@H](O)[C@H]1O[C@H]1O[C@H](CO)[C@@H](O)[C@H](N)[C@H]1O,-17.9% (inactive)
13,NC(=O)[C@@H]1C[C@]2(NC(=O)NC2=O)c2cc(F)ccc2O1,3.75% (inactive)
14,O=C(CCCCCCCCCCCCC1CCCC1)Nc1ccc(S(=O)(=O)c2ccc(NC(=O)CCCCCCCCCCCCC3CCCC3)cc2)cc1,-17.2% (inactive)
15,C[C@@H](O)[C@H]1C(=O)N2C(C(=O)[O-])=C(SC3Cn4cnc[n+]4C3)[C@H](C)[C@H]12 (stereo not given in full),-27.3% (inactive)
16,Nc1ncnc2c1ncn2CCOCP(=O)(O)O,-1.17% (inactive)
17,O=C[C@H](O)[C@@H](O)[C@@H](O)[C@H](O)CO,0.16% (inactive)
18,COc1ccc(C(=O)c2ccc(C)cc2)c(O)c1,-4.36% (inactive)
19,COc1cc(S(C)=O)ccc1-c1nc2ncccc2[nH]1 (stereo not given),-12% (inactive)
